# Screening results from PubChem.
# LYPLA1 inh – counter-screen for PME1 inhibitors: inhibitors of human LYPLA1; O75608; recombinant LYPLA1, FP-Rh probe fluorescence polarization; inhibition, % at 5.9 µM; actives 0.16% (n = 320,000); AID 2174;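 active = inhibition above the mean of all tested compounds plus 3 SD, set per campaign, cut at about 14% in these data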;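 also: inhibitors block serine hydrolase probe labeling of LYPLA1 so polarization falls; 0% = enzyme with DMSO and 100% = wells lacking LYPLA1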
# PAFAH2 inh – inhibitors of human PAFAH2; Q99487; recombinant PAFAH2, FP-rhodamine activity probe, fluorescence polarization; inhibition, % at 3.39 µM; actives 0.99% (n = 340,000);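 active = inhibition above the mean over all tested compounds plus 3 SD, cut at about 30% in these data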;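 also: inhibitors block probe labeling of enzyme so polarization drops; 0% = enzyme with DMSO and 100% = wells lacking PAFAH2 protein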
# PAFAH1B3 inh – inhibitors of human PAFAH1B3 | recombinant PAFAH1B3, FP-rhodamine probe, fluorescence polarization | inhibition, % at 3.39 µM | actives 0.28% (n = 340,000);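 active = inhibition above the screen-wide average of all tested compounds plus 3 SD, cut at about 25% in these data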;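 also: 0% = enzyme with DMSO only and 100% = wells lacking PAFAH1B3 protein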
# LYPLA2 inh – LYPLA2 (human) inhibition in PME1 counter-screen | actives 0.38% (n = 320,000) | AID 2177 | recombinant LYPLA2, FP-Rh probe fluorescence polarization | inhibition, % at 5.9 µM;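 active = inhibition above the screen-wide mean plus 3 SD, limit set per campaign, cut at about 26% in these data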;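 also: 0% = LYPLA2 with DMSO and 100% = wells lacking LYPLA2 enzyme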
# Target sequence (O95372 whole entry, looked up): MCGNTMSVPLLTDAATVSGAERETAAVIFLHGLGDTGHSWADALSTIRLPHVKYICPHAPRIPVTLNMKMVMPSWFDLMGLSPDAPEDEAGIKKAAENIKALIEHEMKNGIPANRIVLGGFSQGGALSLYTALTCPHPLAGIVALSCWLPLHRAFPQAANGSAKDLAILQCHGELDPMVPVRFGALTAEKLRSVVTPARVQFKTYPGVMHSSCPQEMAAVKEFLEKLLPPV
# pPAFAH inh – pPAFAH (human) enzyme inhibition. Q13093. recombinant pPAFAH, FP-rhodamine probe fluorescence polarization. inhibition, % at 3.39 µM. actives 1.5% (n = 330,000). AID 463082;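 active = inhibition above the mean inhibition across the screen plus 3 SD, cut at about 25% in these data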;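 also: inhibitors block binding of the rhodamine activity-based probe so polarization drops; 0% = enzyme with DMSO and 100% = wells lacking pPAFAH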
# PAFAH1B2 FP inh – inhibitors of human PAFAH1B2. P68402. recombinant PAFAH1B2, FP-rhodamine activity probe, fluorescence polarization. inhibition, % at 3.39 µM. actives 1.2% (n = 340,000). AID 492953;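 active = inhibition above the mean of all tested compounds plus 3 SD, cut at about 24% in these data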;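 also: 0% = enzyme with DMSO and 100% = wells lacking PAFAH1B2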
# Target sequence (P68402 whole entry, looked up): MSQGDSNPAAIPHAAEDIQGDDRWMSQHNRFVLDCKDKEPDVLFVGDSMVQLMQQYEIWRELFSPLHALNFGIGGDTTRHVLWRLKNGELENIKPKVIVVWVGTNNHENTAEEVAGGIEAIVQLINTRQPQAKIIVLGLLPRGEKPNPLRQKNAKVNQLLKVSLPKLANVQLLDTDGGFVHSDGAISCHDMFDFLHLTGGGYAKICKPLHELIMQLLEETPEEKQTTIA
# PAFAH2 confirm – confirmation of human PAFAH2 inhibitors. shares compounds with PAFAH2 inh. recombinant PAFAH2, FP-rhodamine activity probe, fluorescence polarization. inhibition, % at 3.39 µM. actives 65% (n = 2,300). AID 493030;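 active = mean inhibition over three repeats above a set limit taken from the earlier primary screen, cut at about 30% in these data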;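 also: inhibitor blocks binding of rhodamine activity probe so polarization falls; 0% = enzyme with DMSO and 100% = wells lacking PAFAH2 protein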
# Active calls of the source: *; nt = not tested or not shown. Rows were chosen to be rich in hits. Some 2.9% of all compounds tested hit in one or more screens of this group.
SMILES,LYPLA1 inh,PAFAH2 inh,PAFAH1B3 inh,LYPLA2 inh,pPAFAH inh,PAFAH1B2 FP inh,PAFAH2 confirm
Cc1cccc(NC(=O)COC(=O)c2ccccc2SCC(=O)N2CCCC2)c1,3,88*,-2,3,5,1,74*
COc1ccc(NC(=O)CCC2CCCC2)cc1OC,1,-5,-5,-2,0,-2,nt
O=C(COC(=O)CC1CCCC1)Nc1ccc(Cl)cn1,-2,50*,-6,1,19,1,38*
C/C(CC(=O)Nc1ccc(N(C)C)cc1)=N\NC(=O)C(=O)NCc1ccccc1,1,46*,-3,6,5,10,-6
O=C(NN=C1CCCC1)c1ccc(Cl)cc1,-1,0,2,-5,-6,4,nt
Cc1noc(C)c1COc1ccc(C(=O)OCC(=O)NCc2ccccc2Cl)cc1,3,76*,2,8,12,4,74*
O=C(Nc1ccc(Oc2ccc(NC(=O)Nc3ccccc3Cl)cc2)cc1)Nc1ccccc1Cl,-1,55*,6,-5,1,2,27
CC1=NN2C(=N)/C(=C\c3ccc(SCc4ccccc4)o3)C(=O)N=C2S1,-3,32*,4,2,14,19,33*
Cc1cc(N2CCN(C(=O)c3ccco3)CC2)c2ccccc2n1,-2,4,4,0,2,-1,nt
N/C(=N\OC(=O)c1cccs1)c1cccc(Br)c1,-2,47*,-2,2,9,6,42*
COc1ccc(/C=C/C(=O)OCC(=O)NC2CC2)c(OC)c1,nt,83*,10,nt,4,1,79*
COc1ccc(C(=O)c2ccsc2N)cc1,3,30*,9,4,16,11,0
C=CCSC1=N/C(=C\c2ccc3c(c2)OCO3)C(=O)S1,3,32*,10,5,9,-2,31*
CCN(C1CCCCC1)S(=O)(=O)c1ccc(S(=O)(=O)NCc2ccncc2)cc1,3,-1,-2,4,0,15,nt
Cc1c(Cl)cccc1NC(=O)COC(=O)c1ccc(CN2CCCC2=O)cc1,-1,76*,7,-5,7,0,67*
CC(C)=CC(=O)OCC(=O)Nc1cc(C)ccc1C,3,30*,8,-1,4,4,18
CC(=O)NCCC(=O)Nc1ccc(C)c(F)c1,-1,0,15,-5,-1,6,nt
O=C(COC(=O)c1cccnc1Cl)Nc1ccc2c(c1)OCO2,0,75*,14,-2,5,3,60*
Cc1ccc(Cl)cc1NC(=O)COC(=O)c1ccc(CN2CCCC2=O)cc1,-1,60*,5,-1,4,0,43*
COc1ccc(NC(=O)CSCC(=O)N(C)Cc2cccc(OC)c2OC)cc1,3,1,2,4,-1,-2,nt
COc1cc(OC)c(C(=O)OCC(=O)NC2CCCCCCC2)cc1OC,nt,75*,10,nt,14,3,83*
CC(NC(=O)c1cc(S(=O)(=O)N2CCCC2)cn1C)c1ccccc1 (stereo unspecified),0,1,2,-3,6,4,nt
Cc1ccc(N2CCN(C(=O)c3ccccc3NC(=O)C3CC=CCC3C(=O)O)CC2)cc1 (stereo unspecified),-1,66*,7,2,0,2,57*
CN(C)c1ccc(C(=O)OCC(=O)N2CCCCCC2)cc1,-3,57*,-5,0,-1,-1,55*
CC1CCCC(NC(=O)COC(=O)c2ccc3c(c2)OCCO3)C1C (stereo unspecified),nt,84*,8,nt,14,3,76*
SMILES,LYPLA1 inh,PAFAH2 inh,PAFAH1B3 inh,LYPLA2 inh,pPAFAH inh,PAFAH1B2 FP inh,PAFAH2 confirm
CC(C)(C)C(=O)OC/C(N)=N/OC(=O)c1ccc(Cl)cc1,-3,85*,3,1,10,11,65*
Cc1ccccc1-c1nc2c(s1)CCc1onc(-c3cccc([N+](=O)[O-])c3)c1-2,-1,3,7,-12,2,2,nt
O=C(O)C1CSC(c2ccco2)N1 (stereo unspecified),2,32*,9,6,1,4,5
COc1ccc(/C=C2\SC(=S)N(CCCCCC(=O)Nc3cc(C)on3)C2=O)cc1OC,-5,0,-6,-1,1,-4,nt
NC(=O)C1CCCN(C(=O)c2ccc3oc(Cc4ccc(Cl)cc4)nc3c2)C1 (stereo unspecified),1,9,2,2,-2,11,nt
CC1CCN(C(=O)c2[nH]cnc2C(=O)NCc2ccccc2)CC1,0,-2,13,8,1,1,nt
O=C1OC(c2ccccc2)Sc2ccccc21 (stereo unspecified),nt,81*,2,nt,nt,5,85*
O=C(NCCc1cccc(Cl)c1)c1cccc(-n2cnnn2)c1,nt,-3,6,nt,nt,4,nt
CC(=O)NCCNc1nc2c(-c3ccccc3)nnn2c2ccccc12,-3,-3,9,-14,1,3,nt
C=CCN(C)NC(=O)Nc1ccccc1,3,-2,11,2,2,3,nt
COCCNC(=O)c1nn2cccnc2c1Cl,2,-10,12,4,2,3,nt
NC(=O)c1sc2nc3c(c(-c4ccco4)c2c1N)CCC3,-4,44*,24,4,20,9,7
COc1ccc(NC(=O)Nc2cnccn2)cc1,3,3,1,6,1,1,nt
CC(C#N)On1c(SC(C)C#N)nc2ccccc2c1=O (stereo unspecified),-1,-4,10,0,0,-1,nt
CC(=O)N1c2ccc(S(=O)(=O)N3CCC(C(=O)Nc4cccc(C)c4)CC3)cc2CC1C (stereo unspecified),5,1,-6,9,5,1,nt
Cc1ccc(S(=O)(=O)N2CCOCC2)cc1C(=O)Nc1cc(S(=O)(=O)N2CCCCC2)ccc1O,nt,30*,8,nt,nt,7,6
O=C(COC(=O)c1ccc2c(c1)OCO2)NC1CCCCC1,nt,89*,6,nt,22,6,82*
O=C(O)c1cc(-c2ccc(Cl)s2)nc2ccccc12,-3,2,3,-1,1,2,nt
Cc1ccc(C(=O)OCC(=O)NCc2ccco2)cc1S(=O)(=O)N1CCOCC1,3,44*,6,6,17,0,39*
O=C(NCc1ccc2c(c1)OCO2)c1ccc2c(c1)OCO2,4,1,-4,1,1,2,nt
COc1ccc(OC)c(/C=C/C(=O)OCC(=O)NCc2ccco2)c1,1,40*,7,-2,0,1,28
CCc1cccc(CC)c1NC(=O)COC(=O)c1ccc(F)c(S(=O)(=O)N(CC)CC)c1,0,30*,8,-8,17,4,26
